Compounds with a hit are over-represented: about 4.8% of the library has one in this group of screens.
ssDAF12 agonist – S. stercoralis DAF-12 activation, primary screen. activation, % at 6.8 µM. HEK293 ssDAF-12/GRIP1 lit1-tk-luc reporter, luminescence; % of 3 µM dafachronic acid response. actives 1% (n = 370,000). AID 652126;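 active = activation above the mean over all tested compounds plus 3 SD, cut at about 0.9% in these data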
DAX1 inh-1 – inhibits human nuclear receptor DAX1; AID 504766; actives 0.99% (n = 340,000); P51843; HEK293 Gal4-DAX1 luciferase reporter, luminescence; inhibition, % at 6.75 µM;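 active = inhibition above the mean over all tested compounds plus 3 SD, cut at about 4.2% in these data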;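 note: inhibition shows as a rise in luminescence from relieved DAX1 repression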
Target sequence (P51843 207-470 limits assumed): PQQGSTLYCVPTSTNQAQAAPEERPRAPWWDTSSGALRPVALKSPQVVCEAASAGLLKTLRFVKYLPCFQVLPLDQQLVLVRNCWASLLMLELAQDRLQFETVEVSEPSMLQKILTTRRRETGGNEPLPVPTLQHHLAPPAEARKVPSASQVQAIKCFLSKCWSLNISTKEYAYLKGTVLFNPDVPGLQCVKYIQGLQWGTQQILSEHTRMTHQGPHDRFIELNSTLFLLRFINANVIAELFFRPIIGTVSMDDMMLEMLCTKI
DAX1 inh-2 – DAX1 (NR0B1) inhibition, primary screen; actives 1.1% (n = 370,000); inhibition, % at 6.8 µM; HEK293T StAR-luciferase reporter, SF-1/DAX-1 repression relief;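 active = inhibition above the mean over all tested compounds plus 3 SD, cut at about 3.6% in these data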;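 note: higher inhibition means more luminescence from relief of DAX-1 repression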
hgDAF12 agonist – hgDAF-12 agonism, primary luciferase screen; HEK293 GAL4-hgDAF12 UAS-luciferase reporter, agonist luminescence; normalized to butyrate control; activation, % at 6.8 µM; actives 1.8% (n = 370,000); AID 687014;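 active = activation above a cutoff set at the mean of all screened compounds plus 3 SD, cut at about 10% in these data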
hcDAF-12 act – activates DAF-12 receptor from parasite H. contortus | HEK293 hcDAF-12 lit1-tk-luc reporter, luminescence; 0% DMSO, 100% Δ7-dafachronic acid | activation, % at 6.8 µM | actives 1.4% (n = 370,000) | AID 652067;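 active = activation above the mean of all tested compounds plus 3 SD, cut at about 5.5% in these data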
SMARCA2 activ – activators of SMARCA2 function | MG213 cells, MMTV-luciferase reporter, dexamethasone, overnight | activation, % at 9.1 µM | actives 1% (n = 370,000); in the data active = activation above about 7.8%
DAX1 inh confirm – confirmation of human DAX1 (NR0B1) inhibitors. actives 87% (n = 2,400). AID 652134. shares compounds with DAX1 inh-2. HEK293T StAR-promoter luciferase reporter, SF-1/DAX-1 repression. inhibition, % at 6.8 µM;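 active = inhibition above the average of every tested compound plus 3 SD, cut at about 3.8% in these data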;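 note: active compounds raise luminescence by relieving repression of the StAR reporter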
Target sequence (P51843 whole entry, looked up): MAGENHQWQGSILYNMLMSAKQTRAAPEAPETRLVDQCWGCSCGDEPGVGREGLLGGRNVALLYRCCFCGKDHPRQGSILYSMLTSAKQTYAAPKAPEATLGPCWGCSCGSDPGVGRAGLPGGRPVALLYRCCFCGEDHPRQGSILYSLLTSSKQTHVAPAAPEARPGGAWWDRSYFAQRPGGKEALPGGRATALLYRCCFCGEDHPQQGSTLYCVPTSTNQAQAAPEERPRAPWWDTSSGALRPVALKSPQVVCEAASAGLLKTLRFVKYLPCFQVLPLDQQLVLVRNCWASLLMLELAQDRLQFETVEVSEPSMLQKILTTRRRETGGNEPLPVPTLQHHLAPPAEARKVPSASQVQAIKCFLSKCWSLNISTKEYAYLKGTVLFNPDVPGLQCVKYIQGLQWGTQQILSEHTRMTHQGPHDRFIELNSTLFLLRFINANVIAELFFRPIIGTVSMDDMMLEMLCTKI
SF1 AF2mut Luc – nonselective inhibitor or artifact in SF-1 mutant DAX1 counter-screen; shares compounds with DAX1 inh-2; HEK293 StAR-luciferase, SF-1 AF2 mutant, luminescence; inhibition, % at 6.8 µM; actives 78% (n = 2,400); AID 652136;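 active = inhibition above the mean of all tested compounds plus 3 SD, cut at about 3% in these data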
SMARCA2 conf – confirmation of SMARCA2 (BRM) function activators | MG213 cells, MMTV-luciferase with dexamethasone, luminescence, overnight; MG213 cells expressing E1A, Rb sequestered; DMSO wells 0%, reference activator 100% | activation, % at 9.1 µM | AID 652260 | shares compounds with SMARCA2 activ | actives 30% (n = 3,500);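 active = activation above its plate's cutoff, the mean activation of tested wells plus 3 SD, cut at about 7.9% in these data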
VP16 Luc act – counter-screen for SMARCA2 activators: GAL4-VP16 luciferase reporter activation | AID 686939 | HEK293 GAL4-VP16 pG5luc reporter, luciferase luminescence; scaled: DMSO wells 0%, SAHA wells 100% | actives 41% (n = 3,500) | activation, % at 9.1 µM | shares compounds with SMARCA2 activ;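 active = activation above the solvent-only control well mean plus 3 SD, averaged across control plates, cut at about 5.2% in these data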
LXRb hcDAF ctr – LXR-beta agonism as hcDAF-12 counter-screen; shares compounds with hcDAF-12 act; activation, % at 6.8 µM; 3,400 tested, under 10 active; HEK293 Gal4-LXR tk-luc reporter, luminescence, 24 h; normalized: DMSO 0%, positive control 100%;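 active = mean percent activation of the reporter above a cutoff set as the average over tested compounds plus their standard deviation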
hcDAF12 conf – hcDAF-12 agonism, confirmation assay; HEK293 hcDAF-12 lit1-tk-luc reporter, luminescence; % of Δ7-dafachronic acid response; activation, % at 6.8 µM; AID 743032; actives 61% (n = 3,400); shares compounds with hcDAF-12 act;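 active = mean activation across triplicate tests above the threshold derived from the earlier primary screen, cut at about 5.5% in these data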
hgDAF12 conf – confirmation of H. glycines DAF-12 agonists. actives 80% (n = 3,300). AID 743050. HEK293 GAL4-hgDAF12 luciferase reporter, agonist mode; percent of butyrate response. shares compounds with hgDAF12 agonist. activation, % at 6.8 µM;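 active = mean activation over triplicate wells above the hit cutoff derived from the earlier primary screen, cut at about 11% in these data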
LXR ag 2 – activates human LXR-beta, counter-screen for DAF-12 agonists. AID 743051. 3,300 tested, under 10 active. shares compounds with hgDAF12 agonist. HEK293 Gal4-LXR luciferase reporter, 24 h. activation, % at 6.8 µM;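 active = mean activation of the triplicate above a set limit carried over from the primary screen, none filed active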
Each line names hits and unclear results; the compound was inactive in the other large screens (follow-up assays come after a bar, where shown).

COCCNc1nc(-c2cc3ccccc3o2)cs1	DAX1 inh-2 6.7, hgDAF12 agonist 16, hcDAF-12 act 8.7 | DAX1 inh confirm 9.9 | SF1 AF2mut Luc 7.2 | LXRb hcDAF ctr inactive | hcDAF12 conf 7.5 | hgDAF12 conf 18 | LXR ag 2 inactive
O=C(/C=C\Nc1ccc(Br)cc1)c1cccnc1	DAX1 inh-2 5.9, hgDAF12 agonist 18, hcDAF-12 act 8.3 | DAX1 inh confirm 16 | SF1 AF2mut Luc 9.3 | LXRb hcDAF ctr inactive | hcDAF12 conf 6.5 | hgDAF12 conf 16 | LXR ag 2 inactive
CCOC(=O)c1ccc(NC(=O)Nc2ccc(S(N)(=O)=O)cc2)cc1	none
COc1ccc(-c2cc(=O)c3ccc(O)cc3o2)cc1	DAX1 inh-2 7.8, hgDAF12 agonist 16 | DAX1 inh confirm 10 | SF1 AF2mut Luc 5.7 | hgDAF12 conf 14 | LXR ag 2 inactive
CON(C)S(=O)(=O)c1cccc(C(=O)N(CC(=O)Nc2ccccc2C(F)(F)F)Cc2ccco2)c1	none
COC(=O)c1c(N)sc(C(=O)N2CCOCC2)c1C	none
O=C(NCCc1ccc(Cl)cc1)c1ccc2c(c1)OCO2	DAX1 inh-2 11, hgDAF12 agonist 13 | DAX1 inh confirm 12 | SF1 AF2mut Luc 6.6 | hgDAF12 conf 16 | LXR ag 2 inactive
C=CCn1c(=O)c(C(=O)Nc2ccccc2S(N)(=O)=O)c(O)c2ccccc21	ssDAF12 agonist 1.1, DAX1 inh-2 5.8, hgDAF12 agonist 15, hcDAF-12 act 12, SMARCA2 activ 11 | DAX1 inh confirm 10 | SF1 AF2mut Luc 4.0 | SMARCA2 conf 16 | VP16 Luc act inactive | LXRb hcDAF ctr inactive | hcDAF12 conf inactive | hgDAF12 conf 11 | LXR ag 2 inactive
COc1ccccc1-c1noc(-c2ccncc2)n1	none
CC(=O)c1sc(NC(=O)c2cccc(C)c2)nc1C	DAX1 inh-1 7.0, DAX1 inh-2 4.6, hgDAF12 agonist 20 | DAX1 inh confirm 5.9 | SF1 AF2mut Luc 5.4 | hgDAF12 conf 15 | LXR ag 2 inactive
CC(=O)c1sc(NC(=O)CCS(=O)(=O)c2ccc(F)cc2)nc1C	none
COc1cccc2sc(Nc3nc(-c4ccccn4)cs3)nc12	none (no result: ssDAF12 agonist, DAX1 inh-2, hgDAF12 agonist, hcDAF-12 act, SMARCA2 activ)
c1cc(SSc2ccncc2)ccn1	none
Cc1ccc(CNC(=O)CC2(CC3=NS(=O)(=O)c4ccccc4N3)CCCC2)cc1	none
COc1ccc(N=C2C(=Nc3ccc(OC)cc3)N(c3ccccc3)C(=S)N2C(=O)c2ccc(Cl)cc2)cc1	DAX1 inh-2 4.5, hgDAF12 agonist 15.0 | DAX1 inh confirm 6.0 | SF1 AF2mut Luc 5.8 | hgDAF12 conf 18.3 | LXR ag 2 inactive
COc1ccc(C2=Nc3ccccc3N(C(=O)c3ccc4ncccc4c3)C2C(=O)NC(C)(C)C)cc1 (stereo unspecified)	ssDAF12 agonist 1.3, DAX1 inh-2 5.5, hgDAF12 agonist 23.0, hcDAF-12 act 11.1 (no result: DAX1 inh-1) | DAX1 inh confirm 10.8 | SF1 AF2mut Luc 5.8 | LXRb hcDAF ctr inactive | hcDAF12 conf 11.8 | hgDAF12 conf 15.3 | LXR ag 2 inactive
Cc1ccc2cccc(OCc3ccc(F)cc3)c2n1	none
Cc1ccc(C(=O)NCCc2ccccc2)cc1	none (no result: ssDAF12 agonist, DAX1 inh-2, hgDAF12 agonist, hcDAF-12 act, SMARCA2 activ)
Cc1nc2nc(-c3ccccc3)cn2nc1C	DAX1 inh-2 4.8, hgDAF12 agonist 14, hcDAF-12 act 6.2 | DAX1 inh confirm 11 | SF1 AF2mut Luc 5.1 | hgDAF12 conf 12 | LXR ag 2 inactive
S=C1NCN(Cc2ccccc2)CN1	none
O=C(NCc1ccccc1)[C@@H]1CCCN1C(=O)[C@@H]1CCCN1C(=O)c1ccc(Cl)cc1Cl	none (no result: DAX1 inh-1)
O=C(NCCS(=O)(=O)NCCc1ccccc1)c1ccc2c(c1)OCO2	ssDAF12 agonist 1.1, DAX1 inh-1 4.3, DAX1 inh-2 10, hgDAF12 agonist 15, hcDAF-12 act 5.6 | DAX1 inh confirm 7.9 | SF1 AF2mut Luc 3.1 | hgDAF12 conf 14 | LXR ag 2 inactive
Cc1cccc2cc(/C=N/Nc3ccc(C(=O)O)cc3)c(Cl)nc12	DAX1 inh-2 8.9, hgDAF12 agonist 19, hcDAF-12 act 6.0 | DAX1 inh confirm 37 | SF1 AF2mut Luc 15 | hgDAF12 conf 25 | LXR ag 2 inactive
Cc1cc(C)c(C#N)c(SCc2nnc(-c3ccccc3[N+](=O)[O-])o2)n1	DAX1 inh-2 5.1, hgDAF12 agonist 16 | DAX1 inh confirm 18 | SF1 AF2mut Luc 4.6 | hgDAF12 conf 11 | LXR ag 2 inactive
